# Results as given in article PMC4336329 (PLoS ONE, 2015).
# Out of some 310,000 compounds screened, about 14,000 (4.5%) showed an effect of 50% or more. Effects have a minus sign here. Shown is part of a subset that was picked to be rich in strong results.
# Target: human ether-à-go-go-related gene (hERG) potassium channel (human, UniProt Q12809)
# Experiment: primary screen, population patch clamp on CHO cells stably expressing hERG; higher = less effect of the substance
# 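Also: peak tail current of the secondary pulse compared with the same well before compound.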
# human ether-à-go-go-related gene (hERG) potassium channel, sequence (Q12809 whole entry, looked up): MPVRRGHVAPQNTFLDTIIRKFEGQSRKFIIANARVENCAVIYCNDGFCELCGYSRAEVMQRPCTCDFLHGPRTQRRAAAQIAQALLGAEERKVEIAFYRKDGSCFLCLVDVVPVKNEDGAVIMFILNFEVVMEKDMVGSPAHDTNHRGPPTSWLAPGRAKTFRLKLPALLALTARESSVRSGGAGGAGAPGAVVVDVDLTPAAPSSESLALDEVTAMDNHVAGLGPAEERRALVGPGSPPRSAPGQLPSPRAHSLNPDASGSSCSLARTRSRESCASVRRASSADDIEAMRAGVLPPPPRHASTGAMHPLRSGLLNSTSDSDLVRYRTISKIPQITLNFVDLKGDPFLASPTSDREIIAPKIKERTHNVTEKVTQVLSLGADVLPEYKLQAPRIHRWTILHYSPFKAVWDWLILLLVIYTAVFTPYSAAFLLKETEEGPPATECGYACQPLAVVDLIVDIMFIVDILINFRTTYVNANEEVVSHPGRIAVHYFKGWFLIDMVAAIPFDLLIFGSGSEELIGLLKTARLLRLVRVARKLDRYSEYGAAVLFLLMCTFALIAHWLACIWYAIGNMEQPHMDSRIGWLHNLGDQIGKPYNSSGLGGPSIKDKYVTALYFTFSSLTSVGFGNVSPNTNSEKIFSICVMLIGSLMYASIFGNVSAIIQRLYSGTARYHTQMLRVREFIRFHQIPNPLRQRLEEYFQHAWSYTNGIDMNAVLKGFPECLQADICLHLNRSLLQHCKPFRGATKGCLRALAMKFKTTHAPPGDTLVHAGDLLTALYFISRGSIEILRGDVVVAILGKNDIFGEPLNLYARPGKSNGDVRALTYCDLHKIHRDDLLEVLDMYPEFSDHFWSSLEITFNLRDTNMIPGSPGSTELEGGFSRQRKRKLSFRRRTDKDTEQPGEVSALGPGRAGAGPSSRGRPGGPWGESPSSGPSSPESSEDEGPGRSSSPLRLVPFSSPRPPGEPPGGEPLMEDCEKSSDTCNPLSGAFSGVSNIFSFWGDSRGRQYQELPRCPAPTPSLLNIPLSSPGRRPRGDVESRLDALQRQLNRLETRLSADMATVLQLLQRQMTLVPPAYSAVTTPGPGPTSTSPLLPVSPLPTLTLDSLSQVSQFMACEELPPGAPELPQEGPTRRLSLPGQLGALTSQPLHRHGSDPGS
row,Compound,"hERG current change (%, negative = inhibition) at 10uM"
1,O=C(NNC(=O)C1CC1)Nc1ccc(Cl)cc1,6.38%
2,Cc1nc(NC(=O)CSc2nnc(Cn3nnc4ccccc43)n2C)sc1C,0.783%
3,COc1cccc(-c2cnc(NCc3cc(Cl)ccc3O)n2C)c1.O=C(O)C(=O)O,-24.1%
4,O=C(NCC1CCCO1)C(c1ccncc1)N(Cc1ccc(F)cc1)C(=O)CN1C(=O)c2ccccc2S1(=O)=O (stereo not shown),-58.3%
5,COc1ccc(CN2CCC(n3nccc3NC(=O)CCOc3ccccc3)CC2)cc1C,-68.7%
6,COc1ccc(/C=N/N=C/c2ccc(OC)c(O)c2)cc1O,23.2%
7,Cc1noc(/C=C/Nc2ccc(F)cc2F)c1[N+](=O)[O-],12.1%
8,CCCNc1nc(C)nc2c1cnn2CCc1ccccc1,-12.8%
9,CCN(CC)CCCNc1nc2cc(OC)c(OC)cc2c2nc(-c3cccnc3)nn12,-2.29%
10,COc1ccc(N2CCN(C(=O)CSc3ccccc3)CC2)cc1,4.44%
11,COC(=O)c1cc2ccsc2n1CC(=O)NCC1CCCO1 (stereo not shown),10.6%
12,O=C(CSc1nnc(NCc2ccccc2)s1)NC1CCS(=O)(=O)C1 (stereo not shown),10.1%
13,COc1ccc(N2CCN(CC(O)COC(c3ccccc3)c3ccccc3)CC2)cc1 (stereo not shown),-64.9%
14,O=C(Nc1ccc(C(=O)N2CCC(O)(c3ccc(Cl)c(C(F)(F)F)c3)CC2)cc1)c1ccc(Br)o1,8.21%
15,O=C(CSc1nnc(-c2ccco2)n1Cc1ccccc1)NCc1ccccc1,-51.8%
16,CC(C)NC(=O)/C(=C\c1cccc([N+](=O)[O-])c1)NC(=O)c1ccccc1,-18.1%
17,COc1ccc(C(=O)NNC(=O)CN2CCC(n3nnc4cc(C(F)(F)F)ccc43)CC2)cc1,-10.4%
18,COc1cc(CNc2cccc(C(=O)O)c2)cc(Br)c1OCC(=O)NC(C)(C)C,2.52%
19,C/C(=N\NC(=O)COc1ccc(C(C)(C)C)cc1)c1ccc(-n2ccnc2)cc1,-58.9%
20,COc1ccc(CN(C)Cc2c(O)ccc3ccccc23)cc1,-24.7%
21,CC(=O)Nc1ccc2nc(NC(=O)C(Cl)(Cl)Cl)sc2c1,31.1%
22,Cc1cc2c(sc3c(C)ccc(C)c32)c(C)n1.Cl,3.48%

row,Compound,"hERG current change (%, negative = inhibition) at 10uM"
1,COc1ccc(-c2cn(CCN)c(-c3ccncc3)n2)cc1,5.87%
2,Cc1cc(CN2CCCC(CO)(Cc3cccc(Cl)c3)C2)n[nH]1 (stereo not shown),-43.2%
3,COC(=O)c1cc(S(=O)(=O)NCCc2ccc(Cl)cc2)c[nH]1,-3.4%
4,C=CCN(c1ccc(Br)cc1C(=O)OC)S(C)(=O)=O,0.801%
5,CC(C)(C)c1cc(CCC(=O)NCc2ccccn2)cc(C(C)(C)C)c1O,-10.1%
6,CC1CCCCC1NC(=O)COn1nnc2ccc(Cl)cc21 (stereo not shown),-14.3%
7,COc1ccccc1N1CCN(C(=O)C(C)N(c2ccccc2)S(C)(=O)=O)CC1 (stereo not shown),5.64%
8,CCc1ccc2[nH]c(=O)c(C(c3nnnn3CCOC)N3CCN(c4ccccc4)CC3)cc2c1 (stereo not shown),-11.6%
9,CC(C)(C)NC(=O)CCN(/N=C/c1ccccc1F)C1=NS(=O)(=O)c2ccccc21,15.7%
10,Cc1cc(C)c(Cn2c3ccccc3c3cnn(CC(=O)NCCN4CCOCC4)c(=O)c32)c(C)c1,2.31%
11,Cc1cc(C)cc(N(CC(=O)NC2CCCC2)C(=O)CNC(=O)c2cccs2)c1,18%
12,CC(C)OCCCNC(=O)NC(=O)c1ccc(Cl)cc1,-6.21%
13,Cc1ccc(N2CCN(C(=O)NC3CCCCC3)CC2C)cc1 (stereo not shown),4.09%
14,O=C(Nc1ccc(N2CCN(C(=O)c3ccco3)CC2)c(Cl)c1)c1c(F)c(F)c(F)c(F)c1F,-32.1%
15,C/C(=N\Nc1ccccc1C(=O)O)c1ccncc1,0.449%
16,CCOc1ccc(NC(=O)CN(C)CC(=O)NC(C)c2ccccc2)cc1OCC (stereo not shown),6.58%
17,Cc1ccc(NC(=O)CS(=O)CC(=O)NC2CCN(Cc3ccccc3)CC2)c(C)c1 (stereo not shown),-3.54%
18,COc1ccc(N2CCN(CC(=O)Nc3ccc(SC(F)F)cc3)CC2)cc1,-76.6%
19,CCN1C(=O)/C(=C/C=C2\N(CC)c3cc(S(=O)(=O)N(C)C)ccc3N2c2ccccc2)SC1=S,0.17%
20,Cc1nn(CC(O)Cn2c3c(c4ccccc42)CCN(C)C3=O)c(C)c1Br (stereo not shown),-17.5%
21,CC(C)(C)c1ccc(C(=O)NNc2ccc(F)cc2F)cc1,9.96%
22,Cc1cccn2c(CN3CCSCC3)c(C(=O)N3CCOCC3)nc12,0.407%

row,Compound,"hERG current change (%, negative = inhibition) at 10uM"
1,Cc1ccc(S(=O)(=O)NCc2ccc(C(=O)NCCN(Cc3ccccc3)C(C)C)cc2)cc1,-36.4%
2,O=C(Cc1cccs1)N=Nc1c(O)[nH]c2ccccc12,7.07%
3,CC1CCCCC1NC(=O)c1ccc(S(=O)(=O)NCC2CCCO2)cc1 (stereo not shown),-10.7%
4,CNC(=O)/C(=C/c1ccc2c(c1)OCO2)NC(=O)c1ccc(Br)cc1,-63.4%
5,COc1ccc(NC(=O)c2ccc(COc3ccccc3)o2)c(OC)c1,-7.06%
6,CC(C(=O)Nc1ccccc1-c1ccccc1)N1CCN(Cc2ccccc2)CC1 (stereo not shown),-72.2%
7,O=[N+]([O-])c1ccc2c(c1)OCCOCCOCCOCCOCCOCCO2,-64.1%
8,CCC(C)[C@H](NC(=O)NCc1ccccc1Cl)C(=O)OC (stereo partly shown),12%
9,CCCOc1ccc(C2=CSC3=NCCN23)cc1Cl,-67.8%
10,NNC(=O)CCN1CCN(C(c2ccccc2)c2ccccc2)CC1,-7.7%
11,Cc1nn(-c2ccc(Cl)cc2)c2[nH]c(=O)c(CNCc3ccc4c(c3)OCO4)cc12,-70%
12,COc1ccccc1CSc1ncc(-c2ccc([N+](=O)[O-])cc2)[nH]1,-13.8%
13,COc1cc(/C=N\NC(=O)CNC(=O)C(c2ccccc2)c2ccccc2)ccc1O,-25.7%
14,COc1ccccc1N(CC(=O)NC1CCCC1)C(=O)C1(C)CC(=O)N=C2C=CC(C)=CN21 (stereo not shown),12.5%
15,Cc1ccc2c(CN3CCOCC3)cc(=O)oc2c1C,0.23%
16,COc1ccc(OC)c(C2=NOC(C(=O)Nc3cc(C)on3)C2)c1 (stereo not shown),17.2%
17,CCOc1cc(C2NN=C(c3ccc(C)cc3)S2)ccc1O (stereo not shown),9.67%
18,CC1CCCCC1NC(=O)CCN1C(=O)C2C3C=CC(C3)C2C1=O (stereo not shown),13%
19,Cc1ccc(S(=O)(=O)N2CCOCC2)cc1NC(=O)CSc1ccc(Cl)cc1,-51.3%
20,CCN1CCN(C(=O)C(NS(=O)(=O)c2ccc3nc(C)sc3c2)C(C)C)CC1 (stereo not shown),0.194%
21,COc1ccccc1N1CCN(c2cc(C)nc3nc(C)nn23)CC1,-57.6%
22,CCN1CCN(Cc2ccc(NC(=O)c3ccc(C)c(NC(=O)c4csc(-c5ccncc5)n4)c3)cc2C(F)(F)F)CC1,7.22%

row,Compound,"hERG current change (%, negative = inhibition) at 10uM"
1,COc1ccc2cc(C(=O)/C=C/c3cc(OC)c(O)c(OC)c3)ccc2c1,8.79%
2,Cc1ccc(COC(=O)c2cc([N+](=O)[O-])ccc2N2CCOCC2)cc1,-53.7%
3,COc1ccc(C2Nc3ccccc3C(=O)N2Cc2ccccc2)cc1 (stereo not shown),3.75%
4,CC(C)N(CCNC(=O)c1nn(Cc2ccccc2)c(=O)c2ccccc12)C(C)C,-66.1%
5,Cc1ccc(Cl)cc1N1CCN(CC(O)COC(C)C)CC1.Cl (stereo not shown),-63.7%
6,Cc1ccc(C(=O)COC(=O)c2nc3nccc(C)n3n2)c(C)c1,-7.14%
7,CCCOc1ccc(Cn2c(O)cc(=O)[nH]c2=O)cc1,14.1%
8,N#C/C(=C/c1ccc(Br)s1)C(=O)NCCc1c[nH]c2ccccc12,18.8%
9,COCCCNC(=S)N(Cc1cccnc1)Cc1ccc(OC)c(OC)c1,12.4%
10,CCS(=O)(=O)n1nc(-c2ccccc2)cc1N,7.55%
11,O=C(CN(Cc1ccccc1Cl)C(=O)c1csnn1)NC1CCCC1,-13.6%
12,COc1ccc(Cl)cc1-n1c(C)cc(C=O)c1C,4.29%
13,Nc1c(C(=O)NCc2ccccc2)c2nc3ccccc3nc2n1-c1ccc2c(c1)OCO2,5.58%
14,COc1ccccc1/C=N/Nc1cc(C)nc2ccc(C)cc12,7.89%
15,COc1ccc(C2c3cc(OC)c(OC)cc3CCN2C(=O)c2ccccc2)cc1OC (stereo not shown),2.95%
16,O=C(CCS(=O)(=O)c1ccc(Br)cc1)N1CCCCCC1,-25.3%
17,COc1ccc(C)cc1Cn1c(S(C)(=O)=O)nc2ccccc21,-9.64%
18,CCOc1ccc(C(=O)CCC(=O)N(CC)CC(=O)Nc2c(F)cccc2F)cc1,-25.6%
19,Cc1cc(C)n(-c2nc(SCC(=O)N3CCCC3)c3c4c(sc3n2)CCCC4)n1,-9.29%
